Assay outcomes: PubChem, several laboratories
CYP2C9 activ – increases human cytochrome P450 2C9 activity; recombinant CYP2C9, luciferin-H conversion, luminescence; stronger effect = higher value; factor 1 = untreated enzyme, 0 = blocked; actives 1.4% (n = 96,000); activation factor at 5 µM; AID 1024; P11712;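 active means activation factor of 2 or more for CYP2C9 at a 5 µM dose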;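 further: 0 = sulfaphenazole-blocked wells and 1 = vehicle-only wells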
Target sequence (P11712 whole entry, looked up): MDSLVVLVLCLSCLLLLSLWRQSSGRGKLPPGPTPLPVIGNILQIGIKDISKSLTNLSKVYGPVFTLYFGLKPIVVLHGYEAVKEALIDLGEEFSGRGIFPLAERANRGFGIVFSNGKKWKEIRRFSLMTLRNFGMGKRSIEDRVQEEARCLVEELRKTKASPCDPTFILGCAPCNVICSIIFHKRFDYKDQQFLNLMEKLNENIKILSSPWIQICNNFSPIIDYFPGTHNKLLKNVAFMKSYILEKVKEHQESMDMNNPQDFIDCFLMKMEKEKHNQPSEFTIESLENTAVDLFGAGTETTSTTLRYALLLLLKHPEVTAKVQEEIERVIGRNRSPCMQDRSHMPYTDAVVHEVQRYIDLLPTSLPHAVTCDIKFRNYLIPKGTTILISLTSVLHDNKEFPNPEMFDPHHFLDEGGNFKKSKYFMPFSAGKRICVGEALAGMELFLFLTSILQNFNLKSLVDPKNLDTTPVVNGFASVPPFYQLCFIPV
CYP2C19 inhib – human CYP2C19 inhibition; P33261; AID 778; actives 21% (n = 96,000); inhibition, % at 5 µM; CYP2C19 Supersomes, luciferin-H EGE luminescence, 30 min;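 active means CYP2C19 inhibition above a set limit at 5 µM in the primary screen, cut at about 50% in these data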;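 further: plate controls were negative control wells for no effect and 2.5 mM tranylcypromine positive control for full effect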
PostGolgi ctrl – growth of the yeast control strain, post-Golgi counter-screen; efflux-deficient yeast background strain, growth absorbance A615, 16 h; inhibition, % at 10 µM; actives 5% (n = 98,000); AID 738
PostGolgi yeast – growth inhibition of a yeast mutant, post-Golgi transport screen; actives 0.9% (n = 98,000); AID 739; inhibition, % at 10 µM; post-Golgi transport phenotypic cell assay;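 further: yeast cells grown in 1536-well plates; yeast grown about 18 h at 30C before absorbance read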
CYP2C19 act – increases human CYP2C19 enzyme activity | recombinant CYP2C19, luciferin-H EGE luminescence; stronger effect = higher value; 0 = fully inhibited enzyme, 1 = untreated enzyme | activation factor at 5 µM | 96,000 tested, under 10 active;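 active means activation factor of at least 2 at 5 µM in the primary screen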;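 further: 0 = wells with 2.5 mM tranylcypromine and 1 = vehicle-only wells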
CYP2C9 inh – inhibitors of human CYP2C9; actives 20% (n = 96,000); CYP2C9 Supersomes, luciferin-H conversion, luminescence; inhibition, % at 5 µM; P11712;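 active means blocking of liver enzyme CYP2C9 beyond about 50% at 5 µM, limit read from the data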
* marks the source's active call; other numbers are inactive results; · = not tested or not shown. A selection: hits, their analogues and other compounds. The true share with any hit is near 32%. Unless noted, no stated cut-off is given here; in the data, active means inhibition above about 30%; inactive means the rest.

SMILES | CYP2C9 activ | CYP2C19 inhib | PostGolgi ctrl | PostGolgi yeast | CYP2C19 act | CYP2C9 inh
Cc1cc2c(=O)n(CC(=O)NCC(=O)N3CCN(Cc4ccccc4)CC3)cnc2s1 | 0.5 | 17 | 21 | -10 | 0.8 | 52*
CCn1c(SCC(N)=O)nc2ccccc2c1=O | 1.1 | -11 | 19 | 6 | 1.1 | -8
CCC(=O)Nc1cc(NC(=O)CSc2ncc(-c3ccc(F)cc3)n2Cc2ccco2)ccc1C | 0.1 | 91* | 3 | 11 | 0.1 | 95*
CC(=O)c1cc2c(cc1NC(=O)CN1CCCCC1C)OCO2 (centres undefined) | 0.9 | 42 | 4 | 0 | 0.6 | 7
COC(=O)C1=C(C)NC2=C(C(=O)CC(c3cccs3)C2)C1c1ccsc1 (centres undefined) | 0.8 | 47 | 10 | 4 | 0.5 | 24
C=CCNC(=O)CCCOc1cc(C)ccc1C | 1.1 | 23 | -4 | -1 | 0.8 | -12
CC(=O)OCC1OC(n2ccc3ccccc32)C(OC(C)=O)C(OC(C)=O)C1OC(C)=O (centres undefined) | 0.7 | 12 | 2 | -13 | 0.9 | 33
CCOC(=O)N1CCN(C(=O)CCCOc2ccccc2)CC1 | 1.1 | 13 | 0 | 6 | 0.9 | -7
CC(=O)NCCc1ccc(S(=O)(=O)Nc2cccnc2)cc1 | 1 | 19 | 33* | 5 | 0.8 | 5
Cc1cccc(S(=O)(=O)C(C#N)c2nc3ccccc3nc2N2CCOCC2)c1 (centres undefined) | 0.4 | 29 | 25 | 0 | 0.7 | 56*
COc1cc(C(=O)N2CCC(NC(=O)C(Cc3ccc(C(C)C)cc3)NC(C)=O)CC2)cc(OC)c1OC (centres undefined) | 1 | 13 | 4 | 5 | 0.9 | 3
Cc1ccc(S(=O)(=O)Cc2c(C)noc2C)cc1 | 0.9 | 100* | 9 | 4 | 0 | 11
N#CC1=C(N)OC(c2ccccc2)=C(C#N)C1c1ccc2c(c1)OCO2 (centres undefined) | 0.9 | 6 | 98* | 104* | 0.9 | 10
O=C(CSc1nnc(Nc2ccccc2)s1)NCc1ccco1 | 0.6 | 42 | 1 | -8 | 0.6 | 37
Cc1cc(Cl)c(OCCCn2cncn2)c(Br)c1 | 0.6 | 94* | 18 | 3 | 0.1 | 43
NC(=O)c1nsc(C(=O)N(CC(=O)NCc2ccc3c(c2)OCO3)C2CCCCC2)c1N | 0.9 | 86* | 13 | 1 | 0.1 | 11
O=C(NCc1cccnc1)c1nnc(Cc2ccc(F)cc2)o1 | 0.8 | 78* | 40* | 8 | 0.2 | 20
Cc1ncoc1C(=O)Nc1ccccc1-c1ccccc1 | 0.7 | 16 | 5 | 3 | 0.8 | 30
CCOCCCNC(=O)C(NC(=O)C1CCC(=O)N1)c1ccc(C)cc1 (centres undefined) | 1.1 | -24 | -1 | 3 | 1.2 | -11
Cc1cc(N2CCN(C)CC2)nc2ccc(NC(=O)c3ccc(Br)o3)cc12 | 1.1 | 2 | 32* | 17 | 1 | -7
CC(=O)OC(C)(C)C#CCN1CCCC1 | 1.1 | -10 | 7 | 1 | 1.1 | -11
COc1ccc2c(c1)c(=O)c(Br)c(C)n2Cc1ccccc1 | 1 | 19 | 22 | 4 | 0.8 | -5
Cc1ccc(OCn2c(=O)sc3ccccc32)cc1 | 0.6 | 56* | 6 | 6 | 0.4 | 38
O=C(C1CCCN(S(=O)(=O)c2cccnc2)C1)N1CCN(c2ccccn2)CC1 (centres undefined) | 0.4 | 9 | 12 | 0 | 0.9 | 63*
Cc1ccc(NC(=O)CCc2nnc(SCC(=O)Nc3ccccc3C)n2C)cc1Cl | 0.9 | 10 | -6 | -5 | 0.9 | 9
SMILES | CYP2C9 activ | CYP2C19 inhib | PostGolgi ctrl | PostGolgi yeast | CYP2C19 act | CYP2C9 inh
CC(CCc1ccccc1)NC(=O)COC(=O)C1=COCCO1 (centres undefined) | 0.5 | 56* | 7 | 4 | 0.4 | 50*
COc1ccccc1N(CC(=O)Nc1ccccc1C(=O)NCC(C)C)S(C)(=O)=O | 0.2 | 47 | 2 | 1 | 0.5 | 77*
CCCN(C(=O)c1cccs1)c1nnc(-c2ccncc2)s1 | 0.5 | 99* | 11 | 4 | 0 | 55*
O=C(c1ccco1)N1CCN(S(=O)(=O)c2cccs2)CC1 | 0.7 | 88* | -4 | -42 | 0.1 | 32
Cc1cc(NC(=O)COc2ccc(N(C)S(=O)(=O)c3ccccc3)cc2)no1 | 0.4 | 22 | -1 | -9 | 0.8 | 55*
COc1ccc(S(=O)(=O)N2CCC(NC(=O)OCc3c(Cl)cccc3Cl)CC2)cc1 | 1.1 | -6 | 32* | -12 | 1.1 | -8
CCSc1nc2ccccc2n1Cc1nc(N)nc(N(C)C)n1 | 0.3 | 90* | 12 | 21 | 0.1 | 66*
CCCn1cc(S(=O)(=O)CC(=O)N2CCc3ccccc32)c2ccccc21 | 0.2 | 87* | 24 | -16 | 0.1 | 79*
O=C(Nc1ccc2c(c1)OCO2)C(c1ccc(Cl)cc1)N1CCC2(CC1)OCCO2 (centres undefined) | 0.5 | 52* | 18 | 1 | 0.5 | 45
O=c1nc2ccccc2c2n1CC(CN1CCN(c3ccccc3F)CC1)N2 (centres undefined) | 0.6 | -1 | 1 | -1 | 1 | 36
CN(C1CCCCC1)S(=O)(=O)c1ccc(Cl)c(C(=O)O)c1 | 0.9 | 5 | 27 | 4 | 0.9 | 7
COc1cccc(C(=O)NCc2cccnc2)c1 | 1.2 | 21 | -2 | 0 | 0.8 | -19
COc1ccccc1CNC(=O)C1CC(c2ccc([N+](=O)[O-])cc2)=NO1 (centres undefined) | 1.2 | 32 | 0 | -4 | 0.7 | -25
CCCCOc1ccccc1C1C(C(N)=O)=C(C)Nc2nnnn21 (centres undefined) | 1 | -2 | -4 | 9 | 1 | -1
c1coc(-c2nc(-c3ccncc3)no2)c1 | 0.7 | 87* | 2 | 0 | 0.1 | 35
CCCC(=O)Nc1cccc(NC(=O)c2ccccc2Br)c1 | 0.9 | 18 | 2 | -3 | 0.8 | 8
Cc1c(C)n(CC(O)CN2CCCCC2)c2ccccc12 (centres undefined) | 1.1 | 8 | 24 | 8 | 0.9 | -14
Cc1cc(Cl)cc(Br)c1OCCCCn1cncn1 | 0.3 | 98* | 4 | -4 | 0 | 73*
COc1ccc(C(=S)Nc2ccc(N(C)C)cc2)cc1 | 1.2 | 30 | -11 | -2 | 0.7 | -20
O=C1CCC/C1=c1\s/c(=C\c2cccnc2)c(=O)n1-c1ccccc1 | 0.9 | 28 | 9 | 2 | 0.7 | 12
CCCc1cc(=O)[nH]c(SCC(=O)c2cc(C)n(C3CC3)c2C)n1 | 0.8 | 22 | 17 | -8 | 0.8 | 17
Cc1c(Br)cc(C(=O)NCCCN2CCOCC2)c(C)c1C | 1.6 | 24 | 6 | 3 | 0.8 | -60
